From ChEMBL document CHEMBL3988442, “University of Dundee, Small-Polar-MMV Screening Library” (2021)
About 13,000 (27%) of roughly 48,000 compounds showed an effect of 50% or more. Some of the results follow.

Test system: Wolbachia pipientis
Assay: Anti-Wolbachia Cell-Based Screen
Assay type: functional
Set-up: scale not given: in the data most compounds retested in dose-response had high values
Conditions: 5 µM

| Structure (SMILES) | Percent Effect [%] |
| --- | --- |
| Cn1nc(Br)nc1Sc1ccccc1NC(=O)C1CC1 | 107.9 |
| COC(=O)C(C)(C)NC(=O)C1CC(=O)N(C2CCCC2)C1 (stereo unspecified) | 4.73 |
| Cn1cc(C2CCCN2C(=O)CCCc2nc3ccccc3[nH]2)cn1 (stereo unspecified) | 0.1259 |
| Cc1ccccc1CN1CCN(Cc2nccn2C)CC1 | -1.21 |
| O=C(NCCc1cc2nc(-c3ccncc3)ccn2n1)C1CCOCC1 | 126.4 |
| CN(C)CC1CSCCCN1C(=O)c1ccc(C(C)(C)C)cc1 (stereo unspecified) | 10.83 |
| Cc1oc(C)c(C(=O)NCc2cccnc2N(C)C)c1C | -9.408 |
| CCCc1n[nH]c(C2CN(C(=O)C3=COCCC3)CCO2)n1 (stereo unspecified) | -2.018 |
| CCc1ncc(C(=O)NCC2CCN(Cc3ccncc3)CC2)cn1 | -2.292 |
| O=C(c1cnccn1)N1CCN2C[C@H](OCC3CC3)C[C@H]2C1 | -2.249 |
| CN(CCNC(=O)Nc1ccncc1)C1CCCCC1 | -10.45 |
| COCCNc1ncc(-c2cccc(F)c2)c(-c2nccn2C)n1 | 111.1 |
| CCCNc1ncc(C2CC(=O)NCc3nc4ccccn4c32)cn1 (stereo unspecified) | 19.88 |
| CC(C)OCc1ncn2c1CN(CC1CC1)CCC2.O=C(O)C(F)(F)F | 10.37 |
| CSc1ncc(C(=O)N2CCN(c3ccccc3C)CC2C)cn1 (stereo unspecified) | -7.257 |
| CCn1nc(CC(C)C)cc1C(=O)N1CCC2(CC1)[C@H](O)C[C@@H]2O | -14.19 |
| COCCOc1ccc(NC(=O)C2CC(=O)N(CC3CC3)C2)cn1 (stereo unspecified) | 88.01 |
| CCCS(=O)(=O)N1CCC2(CC1)COCCN(C(C)=O)C2 | -12.8 |
| C/C=C(\C)CN1CCC2(CCC(=O)N2OCc2ccccc2F)CC1 | 2.227 |

| Structure (SMILES) | Percent Effect [%] |
| --- | --- |
| COc1ccc(CN(C)c2ccc(-c3nccn3C)nn2)cc1OC | -9.583 |
| Cn1nnc2c1CCN(S(C)(=O)=O)C2COCc1ccccc1 (stereo unspecified) | -3.39 |
| Cc1nccn1CCC1CCN(c2ncccn2)CC1 | -9.43 |
| O=C(c1ccoc1)N1CC[C@H]2[C@H]1CCN2S(=O)(=O)C1CC1 | -16.54 |
| CC(C)CN1CCN(C(=O)NCc2cccnc2-n2cccn2)CC1 | 4.797 |
| CS(=O)(=O)N1Cc2nc(C(=O)NCc3ccccc3)oc2C1 | 1.051 |
| Cc1[nH]c2ccc(CNC3CCN(Cc4ccccn4)CC3)cc2c1C | -2.213 |
| CN1CCO[C@@H]2CN(C(=O)NCc3ccccc3)CC[C@@H]2C1.O=C(O)C(F)(F)F | 100.3 |
| Cc1cccc(N2CCC(NC(=O)CCCc3cccs3)CC2)n1 | -12.55 |
| Cc1cc(N2CCOC(C)(C(=O)N(C)C)C2)ncn1 (stereo unspecified) | 147.4 |
| CC(C)N(C)CC(=O)NC1CCc2nccn2C1 (stereo unspecified) | 10.39 |
| CC(Cn1cccn1)NC(=O)CCc1ccc(S(N)(=O)=O)cc1 (stereo unspecified) | 6.181 |
| Cc1ccc(C(NC(=O)Cc2nc3ncccn3n2)C2CC2)cc1 (stereo unspecified) | -15.47 |
| CCn1cnnc1C1CCN(C(=O)c2cccc(-n3cccc3)c2)CC1 | 173.7 |
| Cc1cnn(C2CN(CC(=O)NCC3(c4ccccc4)CC3)C2)c1 | -47.8 |
| CCCC(=O)N1CCc2nc3cc(OC)c(OC)cc3c(=O)n2CC1 | 121.4 |
| O=C(O)C(F)(F)F.O=C1NC(c2ccccc2)=N[C@@]12CC[C@@H]1CN(CC3CC3)C[C@@H]12 | 1.711 |
| CC(=O)N1CCCC(c2cccc(-n3ccnc3)n2)C1 (stereo unspecified) | 108.7 |
| COCC(C)NC(=O)Nc1cc(-c2ccccc2C)nn1CCO (stereo unspecified) | -26.76 |

| Structure (SMILES) | Percent Effect [%] |
| --- | --- |
| COc1ccccc1CC(=O)NS(=O)(=O)c1ccc(C(N)=O)cc1 | 6.119 |
| CCOC(=O)CC1CCCCN1C(=O)c1cc(C)on1 (stereo unspecified) | 7.011 |
| Cc1nnc(NC(=O)N2CCCN(C3CCCC3)CC2)s1 | -2.14 |
| CCNc1ncc(CN2C[C@@H](CN3CCC(CO)CC3)[C@@H](CO)C2)cn1 | 12.05 |
| Cc1cnn(C2CCCN(C(=O)c3sccc3C#N)C2)c1 (stereo unspecified) | 1.519 |
| CN(Cc1cccc(C(=O)Nc2ccnn2C)c1)CC1(C)COC1 | 30.85 |
| CC(=O)N[C@@H]1CN(Cc2ccccc2-n2cccn2)C[C@H]1C(C)C | 1.725 |
| CN(C)C(=O)c1nc(CN2C(=O)OC[C@@H]2c2ccccc2)no1 | 1.255 |
| CSc1ccsc1C(=O)NC(C)c1ccc2c(c1)CCC(=O)N2 (stereo unspecified) | -17.83 |
| Cc1nn(C)c(C)c1CCC(=O)N1CCCC(n2cccn2)C1 (stereo unspecified) | 104.5 |
| Cc1cccnc1CN1CCN(C(=O)c2ccn(C(C)(C)C)c2)CC1 | 140.1 |
| CSCC(CCO)Nc1cccc(C(F)(F)F)n1 (stereo unspecified) | -4.466 |
| CC(NC(=O)NC1CCN(Cc2ccncc2)CC1)c1ccccc1F (stereo unspecified) | -8.351 |
| Cc1cnn(CCC(=O)Nc2ccc(F)cc2OCC2CC2)c1 | -3.72 |
| Cc1noc(C)c1CN(C)C(=O)C1CCCCN1CC(C)C (stereo unspecified) | 0.6295 |
| CCCc1nc(CN(C)CCOc2ccccc2)cs1 | -8.28 |
| Cc1ncsc1C(=O)OCCN1CCCCCC1=O | 115.8 |
| CCOCC1c2c(cnn2CC2CC2)CCN1C(=O)c1ccncn1.O=C(O)C(F)(F)F (stereo unspecified) | -2.874 |
